# In the library only some 19% were active in any assay of this set; here they are far more common.
# HT1080 IDH1KD tx = qHTS for induction of synthetic lethality in tumor cells producing 2HG: qHTS for the HT-1080-IDH1KD cell line; 360,000 compounds, 2% hits; AID 686971, 2013; HT-1080 IDH1 knockdown viability, ATP luminescence, 48 h; Potency, µM (titrated, usually from 46.1 µM), for the others: top-dose activity, negative = toxicity, most hits filed as cytotoxic;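 note: potency is the fitted concentration of half-maximal effect; 0% = DMSO wells and -100% = cell-free medium wells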
#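 % activity derives from luminescence (CellTiter-Glo), normalised to DMSO and no-cell wells. HT-1080-IDH1KD cells, 750/well, had 48 h compound exposure at 37 °C.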
# ELG1 DNA repair = qHTS screen for small molecules that inhibit ELG1-dependent DNA repair in human embryonic kidney (HEK293T) cells expressing luciferase-tagged ELG1 | HEK293T ELG1-luciferase reporter, luminescence, 16 h; DNA damage induced by 5-fluorouridine | Potency, µM (titrated, usually from 46.1 µM), for the others: top-dose activity change, negative = inhibition, usual class: inhibitors | 330,000 compounds, 2.3% hits | AID 504467, 2011; note: potency is the fitted concentration of half-maximal effect; nearly all actives have a fitted effect of over 55% in size
#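 In this reporter screen, reduction of luminescence relative to DMSO vehicle indicated activity. Compounds and 5-fluorouridine were added together to 2,000 cells per well, incubated for 16 hr at 37 °C, then developed with ONE-Glo.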
# TDP1 cell CPT = qHTS for Inhibitors of human tyrosyl-DNA phosphodiesterase 1 (TDP1): qHTS in cells in presence of CPT; chicken DT40 Tdp1-/-;hTDP1 cells + 20 nM CPT, ATP luminescence, 48 h; Potency, µM (doses to about 46.2 µM), inactives show top-dose activity change, negative = growth inhibition, usual class: inhibitors; 420,000 compounds, 12% hits; AID 686979, 2013; note: potency is the fitted concentration of half-maximal effect; nearly all actives have a fitted effect of over 55% in size
#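 Chicken DT40 Tdp1-/- cells complemented with human TDP1, 400 cells/well, exposed to compounds plus 20 nM camptothecin for at least 48 h at 37 C; viability read as ATP content by CellTiter-Glo luminescence.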
# HT1080NT lethal = qHTS for induction of synthetic lethality in tumor cells producing 2HG: qHTS for the HT-1080-NT fibrosarcoma cell line; Potency, µM (titrated, usually from 46.1 µM), inactives show at the highest dose activity, negative = less viability, usual class: cytotoxic; AID 686970, 2013; HT-1080-NT fibrosarcoma viability, CellTiter-Glo ATP luminescence, 48 h; 360,000 compounds, 1.6% hits;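 note: NT is the 2HG producing partner of a matched IDH1 knockdown line; potency is the fitted concentration of half-maximal effect; 0% = DMSO-treated cells and -100% = media-only wells without cells; nearly all actives have a fitted effect of over 55% in size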
#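 Compounds were tested in concentration-response format on HT-1080-NT cells for 48 hours at 37 degrees C. Cell viability came from CellTiter-Glo luminescence; curves were classified by r2, response magnitude and activity.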
# IL1B secr inh = qHTS for Inhibitors of Inflammasome Signaling: IL-1-beta AlphaLISA Primary Screen; THP-1 LPS/ATP IL-1B secretion, AlphaLISA, 16 h; hits give low values; activity change, % at 57.5 µM; 360,000 compounds, 4.7% hits; AID 743279, 2014; in the data active = activity change below about -50%; inconclusive = mostly about -30% to -49%
#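 Secreted IL-1B measured by AlphaLISA bead assay after 16 h compound exposure of THP-1 cells; compounds (final up to 57.5 uM) added 1 h before LPS (250 ng/mL) and ATP (1.25 mM) stimulation; lower signal means less secretion.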
# DT40 TDP1 no CPT = qHTS for Inhibitors of human tyrosyl-DNA phosphodiesterase 1 (TDP1): qHTS in cells in absence of CPT. DT40 Tdp1-/- hTDP1 cells, no CPT, ATP luminescence, 48 h. Potency, µM (highest dose often 46.2 µM), without a hit: top-dose activity change, negative = growth inhibition, usual class: inhibitors. AID 686978, 2013. 420,000 compounds, 15% hits; note: potency is the fitted concentration of half-maximal effect; nearly all actives have a fitted effect of over 55% in size
#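 DT40 Tdp1-/-;hTDP1 cells, no CPT (DMSO vehicle only), 400 cells/well; compounds pin-transferred; ≥48 hr, 37 °C; CellTiter-Glo 30 min RT dark, luminescence read.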
# * hit, by the source's call; ? = inconclusive; . = not tested or not shown; ! = a repeat was not active; [ ] = dose if it differs, or a comment. Unless noted, calls come from the whole dose curve; as a rule, active = well fitted curve in the direction sought with a large enough effect; inconclusive = small, poorly fitted or top-dose-only effect, or another doubt; inactive = no such curve, though single readings can be large; an effect the other way counts as inactive or inconclusive. Unless noted, % is set by controls: 0 for no effect and ±100 for the full control effect.
SMILES,HT1080 IDH1KD tx,ELG1 DNA repair,TDP1 cell CPT,HT1080NT lethal,IL1B secr inh,DT40 TDP1 no CPT
O=C(Nc1cc(S(=O)(=O)N2CCOCC2)ccc1N1CCCCC1)c1ccccc1Br,11%,?,?,5%,-59*,?
CCOc1cc(S(=O)(=O)N2CCC(Cc3ccccc3)CC2)c(OCC)cc1-n1cnnn1,0%[9.24 µM],?,-20%,-25%,-11,-28%
NCc1cn(Cc2ccccc2)nc1-c1ccccc1,.,.,11µM*,.,.,?
CCCCc1cc2ccccc2c(OCCN(C)C)n1,10%,?,9µM*!,5%,-27,?
COc1ccc(-c2csc(NC(C)c3nc4cc(C(=O)NCCCO)ccc4n3Cc3ccc(C)cc3)n2)cc1 (centres undefined),-25%,.,?,?,-9,-26%
CCN(CC(=O)Nc1c(F)cccc1F)C(=O)c1ccc(S(=O)(=O)N(CC)c2ccccc2)cc1,0%,.,?,-3%,-14,?
CCN1CCN(c2ncnc3c2c(-c2ccccc2)cn3-c2ccc(F)cc2)CC1,12%,-12%,?,-3%,-15,?
Cc1nc2c(sc3nc4c(cc32)COC(C)(C)C4)c(=O)n1CC(=O)NCc1ccco1,?,?,3.3µM*,7.1µM*,62,4.1µM*
O=C(NCC1CCCO1)C(=O)NCC(c1ccco1)N1CCN(c2ccccc2)CC1 (centres undefined),-17%,-3%,-21%,0%,3,-24%
Cn1c(=O)[nH]c(=O)c2c1nc(NCCO)n2CCOc1ccccc1,-1%,-7%,?,-3%,11,-8%
CCCCCCCCCCCCCC(=O)O[C@H](CC(=O)O)C[N+](C)(C)C,.,.,?,.,.,-21%
COC(=O)C1=C(O)/C(=C\c2ccc(CNC(=O)C(=O)Nc3ccc(C)cc3)o2)N=C1C,2%,20%,?,-1%,21,?
COc1ccc(-n2c(C)c(C(C)=O)c3cc(OC(=O)COc4ccccc4)ccc32)cc1,.,.,6.5µM*,.,.,7.3µM*
O=C(c1cc(F)c(F)c(F)c1F)N1CCN(Cc2ccc3c(c2)OCO3)CC1,1%,0%,?,-1%,-11,-17%
Cc1ccc(-c2c(C#N)c(N)n(-c3ccc(Cl)cc3)c(=O)c2C#N)cc1,8%,.,-21%,19%,-22,-10%
COc1ccccc1CNC(=O)CSc1nc(=O)[nH]c2c1CCCC2,.,.,-14%,.,.,-19%
COc1ccccc1CNS(=O)(=O)c1cc(C(=O)NCC2CCCO2)c(Cl)cc1Cl (centres undefined),0%,-13%,-7%,6%,-12,-22%
COc1ccc(/C=C/C(=O)NC(=S)Nc2ccccc2)cc1OC,27%,?,11%,20%,23,-15%
Cc1nc(Nc2cnc(/C=C/c3cc(C(=O)Nc4cccc(C(F)(F)F)c4)ccc3C)cn2)cc(N2CCNCC2)n1,?,?,18µM*,?,-97*,21µM*
COc1ccc(Nc2nc(-c3cccs3)nc3ccccc23)cc1S(=O)(=O)N1CCOCC1,?,.,18µM*,16µM*,-66*,3.3µM*
N=c1n(CC(=O)c2ccc([N+](=O)[O-])cc2)c2ccccc2n1Cc1ccccc1,-6%,4%,7.3µM*,4%,-106*,5.8µM*
CC1(Cc2ccc(Cl)cc2)C(=O)Nc2ccc(-c3cccnc3)cc21 (centres undefined),-25%,.,13µM*,-6%,36,12µM*
O=c1c2sc3ccccc3c2n(Cc2ccccc2)c(=O)n1Cc1ccccc1,.,.,-2%,.,.,-22%
C=CCOc1c(Br)cc(/C=N/n2c(CC)n[nH]c2=S)cc1Br,-17%,-1%,?,?,-8,?
COc1ccc(Cl)c2sc(N(CCN(C)C)C(=O)C3=COCCO3)nc12,9%,.,-22%,-1%,-2,?
SMILES,HT1080 IDH1KD tx,ELG1 DNA repair,TDP1 cell CPT,HT1080NT lethal,IL1B secr inh,DT40 TDP1 no CPT
CCCc1nc2c3ccccc3ccn2c1Cc1cccc(F)c1,?,.,?,?,0,?
COc1ccc(Nc2c(CC(C)C)nc3nc(C)cc(C)n23)cc1,5%,.,?,0%,27,?
COc1ccc(CCNCc2ccc3c(c2)n(C)c(=O)n3C)cc1OC,.,.,-21%,.,.,?
CC1=C(C(=O)Nc2cc(C(=O)N(C)Cc3ccccc3)ccc2C)SCCO1,3%,?,-25%,11%,-55*,-2%
COc1ccccc1CNC(=O)CC(c1ccc(F)cc1)N1Cc2ccccc2C1=O (centres undefined),.,.,?,.,.,23µM*
O=C(Nc1ccccc1Oc1ccsc1C(=O)O)c1ccccc1F,9%,-8%,4%,3%,8,-13%
CCC1CN(C(=O)N2CCC(C(=O)NCc3ccccc3F)CC2)c2ccccc2O1 (centres undefined),.,.,?,.,.,15µM*
O=[N+]([O-])c1ccccc1CN1CCN(Cc2c[nH]c3ccccc23)CC1,-26%,?,2.9µM*,-3%,?,3.7µM*
COc1ccc2cc(/C=N/NC(=O)CN(c3ccccc3C)S(=O)(=O)c3ccccc3)c(Cl)nc2c1,18%,?,2.9µM*,12%,25,6.5µM*
CCn1cc(CCCC(=O)NCc2ccc(OC)cc2)c2ccccc21,-1%,-29%,?,0%,-11,-6%
CCOC(=O)C1(Cc2ccccc2)CCN(Cc2ccc(COC)o2)CC1,7%,-6%,12µM*,0%,-10,?
COCCCn1c(O)c(/C=C2\N=C(C#N)C(=Nc3ccc(C)cc3)O2)sc1=S,?,13%,?,?,-82*,3.3µM*
O=S(=O)(Nc1cc(Cl)cc(Cl)c1)N1CCOCC1,2%,2%,-2%,-27%,0,-13%

# Bioassay records: PubChem BioAssay, National Center for Advancing Translational Sciences (NCATS)
